This note sets out measurements from PubChem BioAssay (NCATS).

Several values for one entry are separate records, joined by “and”; a condition that tells them apart may be missing. Equal values may be shown once. Results filed as inconclusive are left out. A call without a number means that no potency is given here. Activity calls are given as the source filed them. Calls come from the whole dose curve; as a rule, active = well fitted curve in the direction sought with a large enough effect; inconclusive = small, poorly fitted or top-dose-only effect, or another doubt; inactive = no such curve, though single readings can be large; an effect the other way counts as inactive or inconclusive.

Sequence of Cellular tumor antigen p53 (Homo sapiens) (P04637 whole entry, looked up): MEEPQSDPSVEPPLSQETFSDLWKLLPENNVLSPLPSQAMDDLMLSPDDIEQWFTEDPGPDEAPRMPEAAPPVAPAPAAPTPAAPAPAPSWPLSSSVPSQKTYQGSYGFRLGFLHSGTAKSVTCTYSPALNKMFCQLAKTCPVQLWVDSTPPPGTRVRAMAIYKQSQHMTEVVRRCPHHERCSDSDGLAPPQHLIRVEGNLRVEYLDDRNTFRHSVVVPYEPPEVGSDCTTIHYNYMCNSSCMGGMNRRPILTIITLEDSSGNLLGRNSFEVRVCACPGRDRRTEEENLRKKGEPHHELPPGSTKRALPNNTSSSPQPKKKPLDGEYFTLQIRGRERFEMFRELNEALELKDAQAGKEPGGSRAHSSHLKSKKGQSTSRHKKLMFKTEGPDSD

The first test concerns the target Cellular tumor antigen p53 (Homo sapiens) (UniProt P04637). Kind of test: Primary qHTS for small molecule compounds that upregulate eGFP-tagged delta133p53alpha (in N-terminal) cells. (AID 2060322). Note: nearly all actives have a fitted effect of over 75% in size. The following applies: NCI-H358 eGFP-delta133p53alpha fluorescence, 24 h; activation: active compounds read high. Summed up: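 NCI-H358 cells pre-induced 24 h with 10 ng/ml doxycycline to express N-terminal eGFP-delta133p53alpha, then dosed 24 h at 37C without doxycycline; fixed, Hoechst-stained, GFP intensity by laser scanning cytometry, normalized to DMSO (0%) and 57.5 uM 5-azacytidine (100%).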
In general terms: Quantitative high-throughput screening tests each substance at several concentrations.
On to `C[C@](Cc1ccc(O)c(O)c1)(NN)C(=O)O`, for which the activation was -15.4% (inactive).

`CCCCCC[C@@H]([C@@H](C)O)n1cnc2c(N)ncnc21`: the activation was -41.6% (inactive). On to `N.N.O=C(O)C1(C(=O)O)CCC1.[Pt+2]`, for which the activation was -8.5% (inactive). The same measure, in the same setting: the result for `O=C(CCCN1CCC(O)(c2cccc(C(F)(F)F)c2)CC1)c1ccc(F)cc1` reads 13.4% (inactive) and 14.3% (inactive); that for `CCCC[C@@]1(C2CCCC2)Cc2cc(OCC(=O)O)c(Cl)c(Cl)c2C1=O`, -7.36% (inactive). Take `CC(N)=NCCCC[C@@H](N)C(=O)O`: the activation was -1.95% (inactive).

On to `Cc1cccc(C2CN(C)CCc3c2cc(O)c(O)c3Cl)c1` (stereo not drawn), for which the activation was -49.3% (inactive). For `OCCN1CCN(CCCN2c3ccccc3C=Cc3ccccc32)CC1`, the activation was -10.7% (inactive) and -5.62% (inactive). On to `N[C@@H](CS(=O)O)C(=O)O`, for which the activation is -27.4% (inactive). Take `c1cnc(N2CCN(Cc3ccc4c(c3)OCO4)CC2)nc1`: the activation was 8.37% (inactive) and 9.57% (inactive). Turning to `Oc1cc2c(cc1O)CN(C(=S)NCCc1ccc(Cl)cc1)CCC2`, the activation is -14.7% (inactive). Same read-out and setting: under `NCCC1CCCC(CCN)N1` (stereo not drawn) stands 10.3% (inactive); under `O=c1[nH]c(=O)c2nc3ccccc3nc2[nH]1`, -4.5% (inactive); under `O=C(O)COCCN1CCN(C(c2ccccc2)c2ccc(Cl)cc2)CC1` (stereo not drawn), 0.565% (inactive) and 21.7% (inactive) and -7.29% (inactive). For the compound `Clc1ccc(N2CCN(Cc3c[nH]c4ncccc34)CC2)cc1`, the activation is -17.7% (inactive). Same read-out and setting: the result for `NO` reads -15.6% (inactive). Take `CCNC(=O)[C@H]1O[C@@H](n2cnc3c(N)nc(NCCc4ccc(CCC(=O)O)cc4)nc32)[C@H](O)C1O` (stereo partly drawn): the activation is -0.799% (inactive).

For the compound `O=C(CCc1ccncc1)NNC(=O)N1Cc2ccccc2Oc2ccc(Cl)cc21`, the activation was -9.58% (inactive). For the compound `CN1CCN(CCCN2c3ccccc3Sc3ccc(Cl)cc32)CC1`, the activation is 23.2% (inactive) and -10.9% (inactive) and -6.59% (inactive). Regarding `CN1CCc2cccc3c2C1Cc1ccc(O)c(O)c1-3` (stereo not drawn), the activation is 49.9% (inactive). `CNc1cc(NS(=O)(=O)c2ccc(N)cc2)nc(NC)n1`: the activation is -5.43% (inactive). Regarding `[N-]=[N+]=Nc1ccc(C(=O)CSC[C@H](NC(=O)CC[C@H](N)C(=O)O)C(=O)NCC(=O)O)cc1`, the activation is -38.2% (inactive). Turning to `Oc1cc2c(cc1O)C(c1ccccc1)CNCC2` (stereo not drawn), the activation is 5.86% (inactive).

The next test has the same target. As to the kind of experiment: Primary qHTS for small molecule compounds that upregulate eGFP-tagged delta133p53alpha (in C-terminal) cells. (AID 2060324). Note: potency is the fitted concentration of half-maximal effect. The following applies: NCI-H358 delta133p53alpha-eGFP (C-terminal tag), GFP fluorescence imaging, 24 h; series mostly up to 57.5 µM. Summed up: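 NCI-H358 cells with doxycycline-inducible D133p53a-eGFP (C-terminal tag), pre-induced 24 h with 100 ng/ml doxycycline, plated 800/well in doxycycline-free medium and treated 24 h at 37 °C with compound titrations. Cells were then fixed and Hoechst-stained, and GFP intensity was read by laser scanning cytometry.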
For `c1cc(CN2CCCCC2)cc(OCCCNc2nc3ccccc3s2)c1`, the Potency result was “inactive”. `CN1CCc2ccccc2Cc2[nH]c3ccccc3c2CC1`: the Potency is 26.9 µM (active). Still for that read-out and setting: the result for `CC(=O)Oc1cc(C(C)C)c(OCCN(C)C)cc1C` reads “inactive”; that for `CCCN(CCc1ccccc1)C1CCc2c(O)cccc2C1` (stereo not drawn), “inactive”; that for `COc1ccc(CCN(C)CCc2ccc(OC)c(OC)c2)cc1OC`, “inactive”. In the case of `Cc1cccc(/C=C/c2ccccc2)n1`, the Potency entry is “inactive”. As for `COc1ccccc1CNCCCCCCNCCCCCCCCNCCCCCCNCc1ccccc1OC`, the Potency result was “inactive”.

Take `COCCOc1cc2ncnc(Cl)c2cc1OCCOC`: the Potency entry was “inactive”.

In the case of `CC(=O)NCCc1c[nH]c2ccc(O)cc12`, the Potency result was “inactive”.

As for `CCCCCCCCCCCCCCCCCC(=O)OC(CC(=O)O)C[N+](C)(C)C` (stereo not drawn), the Potency result was “inactive”. Consider `COc1ccccc1N1CCN(CCN(C(=O)c2ccc(F)cc2)c2ccccn2)CC1`, for which the Potency result was “inactive”. In the case of `NC(N)=Nc1nc(CSCC/C(N)=N/S(N)(=O)=O)cs1`, the Potency entry was “inactive”.

`CCN(CC)CCNC(=O)c1ccc(NS(C)(=O)=O)cc1`: the Potency result is “inactive”.

As for `COc1ccccc1CN[C@@H]1CCCN[C@@H]1c1ccccc1`, the Potency result was “inactive”. The same measure, in the same setting: under `O=C(O)Cc1c[nH]c2ccc(O)cc12` stands “inactive”. As for `CCN(CC)CCOC(=O)c1cc(Cl)c(N)cc1OC`, the Potency entry is “inactive”. With `Cc1cccc(C(=O)NCN2CCN(c3ccccc3C#N)CC2)c1`, the Potency entry was “inactive”.

Regarding `C[C@](Cc1ccc(O)c(O)c1)(NN)C(=O)O`, the Potency entry was “inactive”. Still for that read-out and setting: the result for `CCCCCC[C@@H]([C@@H](C)O)n1cnc2c(N)ncnc21` reads “inactive”; that for `N.N.O=C(O)C1(C(=O)O)CCC1.[Pt+2]`, “inactive”; that for `O=C(CCCN1CCC(O)(c2cccc(C(F)(F)F)c2)CC1)c1ccc(F)cc1`, “inactive”. Regarding `CCCC[C@@]1(C2CCCC2)Cc2cc(OCC(=O)O)c(Cl)c(Cl)c2C1=O`, the Potency result was “inactive”. For the compound `CC(N)=NCCCC[C@@H](N)C(=O)O`, the Potency entry was “inactive”. Turning to `Cc1cccc(C2CN(C)CCc3c2cc(O)c(O)c3Cl)c1` (stereo not drawn), the Potency entry is “inactive”. Consider `OCCN1CCN(CCCN2c3ccccc3C=Cc3ccccc32)CC1`, for which the Potency entry is “inactive”. Regarding `N[C@@H](CS(=O)O)C(=O)O`, the Potency entry was “inactive”.

For `c1cnc(N2CCN(Cc3ccc4c(c3)OCO4)CC2)nc1`, the Potency result was “inactive”.

Take `Oc1cc2c(cc1O)CN(C(=S)NCCc1ccc(Cl)cc1)CCC2`: the Potency result is “inactive”. As for `NCCC1CCCC(CCN)N1` (stereo not drawn), the Potency result was “inactive”. On the same count and under the same terms, under `O=c1[nH]c(=O)c2nc3ccccc3nc2[nH]1` stands “inactive”; under `O=C(O)COCCN1CCN(C(c2ccccc2)c2ccc(Cl)cc2)CC1` (stereo not drawn), “inactive”. In the case of `Clc1ccc(N2CCN(Cc3c[nH]c4ncccc34)CC2)cc1`, the Potency result was “inactive”. With `NO`, the Potency result was “inactive”.

For the compound `CCNC(=O)[C@H]1O[C@@H](n2cnc3c(N)nc(NCCc4ccc(CCC(=O)O)cc4)nc32)[C@H](O)C1O` (stereo partly drawn), the Potency result was “inactive”. `O=C(CCc1ccncc1)NNC(=O)N1Cc2ccccc2Oc2ccc(Cl)cc21`: the Potency entry was “inactive”. Still for that read-out and setting: the result for `CN1CCN(CCCN2c3ccccc3Sc3ccc(Cl)cc32)CC1` reads “inactive”. `CN1CCc2cccc3c2C1Cc1ccc(O)c(O)c1-3` (stereo not drawn): the Potency entry was “inactive”. As for `CNc1cc(NS(=O)(=O)c2ccc(N)cc2)nc(NC)n1`, the Potency entry is “inactive”. As to `[N-]=[N+]=Nc1ccc(C(=O)CSC[C@H](NC(=O)CC[C@H](N)C(=O)O)C(=O)NCC(=O)O)cc1`, the Potency entry was “inactive”. `Oc1cc2c(cc1O)C(c1ccccc1)CNCC2` (stereo not drawn): the Potency entry was “inactive”.
